Measured values taken from PubChem BioAssay.
The source made the active and inactive calls.

Assays:
[1] = compounds binding Alexa647 anti-His antibody – biochemical, small-molecule microarray, 635 nm fluorescence, artefact control for SMM control protein annotation, primary screen (AID 1128); settings: higher = more signal;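 note: score merges feature fluorescence with signal-to-noise for each printed compound spot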
[2] = system: Human papillomavirus type 1a E7 protein (residues 1-88); assay: HPV1a E7 small-molecule binders, primary screen, biochemical, small-molecule microarray, residues 1-88, 635 nm (AID 1129); settings: small-molecule microarray binding, fluorescence 635 nm; higher = more signal
[3] = biological target: Focal adhesion kinase 1 (Homo sapiens) (UniProt Q05397); assay: PTK2 protein binding on printed compound slides – biochemical, small-molecule microarray, 635/667 nm fluorescence, BSA, DTT, primary screen (AID 1130); settings: 635 nm fluorescence, higher = more signal;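 note: composite of spot emission at 667 nm and signal to noise over triplicate slides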
Sequence of Focal adhesion kinase 1 (Homo sapiens) (Q05397 whole entry, looked up): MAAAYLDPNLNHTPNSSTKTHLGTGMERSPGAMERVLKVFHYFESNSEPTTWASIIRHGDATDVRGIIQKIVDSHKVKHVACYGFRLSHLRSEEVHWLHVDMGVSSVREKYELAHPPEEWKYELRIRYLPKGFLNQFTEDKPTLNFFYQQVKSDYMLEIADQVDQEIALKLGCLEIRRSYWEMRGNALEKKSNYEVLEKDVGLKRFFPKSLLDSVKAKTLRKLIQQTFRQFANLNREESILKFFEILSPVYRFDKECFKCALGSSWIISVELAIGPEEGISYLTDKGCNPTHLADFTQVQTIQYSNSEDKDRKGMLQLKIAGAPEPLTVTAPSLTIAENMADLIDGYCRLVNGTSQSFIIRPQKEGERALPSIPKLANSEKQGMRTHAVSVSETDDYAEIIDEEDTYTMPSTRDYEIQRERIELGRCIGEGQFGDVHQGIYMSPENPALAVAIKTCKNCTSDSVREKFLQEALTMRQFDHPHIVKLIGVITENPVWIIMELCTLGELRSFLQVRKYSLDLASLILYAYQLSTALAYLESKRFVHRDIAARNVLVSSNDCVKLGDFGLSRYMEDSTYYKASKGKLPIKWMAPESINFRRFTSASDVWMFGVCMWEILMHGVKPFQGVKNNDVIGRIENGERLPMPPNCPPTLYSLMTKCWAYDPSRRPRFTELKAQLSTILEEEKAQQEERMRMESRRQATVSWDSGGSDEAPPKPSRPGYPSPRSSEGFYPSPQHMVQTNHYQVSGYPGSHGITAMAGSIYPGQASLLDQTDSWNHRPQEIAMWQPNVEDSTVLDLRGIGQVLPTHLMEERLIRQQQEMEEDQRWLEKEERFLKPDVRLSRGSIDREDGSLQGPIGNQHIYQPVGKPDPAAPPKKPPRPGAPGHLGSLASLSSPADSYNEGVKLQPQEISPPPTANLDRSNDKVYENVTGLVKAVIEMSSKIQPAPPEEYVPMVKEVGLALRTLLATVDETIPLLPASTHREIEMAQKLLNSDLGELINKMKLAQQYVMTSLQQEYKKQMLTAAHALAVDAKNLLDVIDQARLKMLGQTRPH

[4] = system: Fibrinogen (Alexa647-labelled); assay: Alexa647-fibrinogen binding to printed small molecules – biochemical, small-molecule microarray, 635/667 nm fluorescence, artefact control for SMM control-protein annotation, profiling panel (AID 1131); settings: fibrinogen-A647 binding fluorescence, higher = more signal;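 note: z-score merges 667 nm fluorescence with per-spot signal-to-noise over triplicate slides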
[5] = biological target: Follistatin (Homo sapiens) (UniProt P19883); assay: FST protein binding to printed compounds – biochemical, small-molecule microarray, 635/667 nm fluorescence, primary screen (AID 1132); settings: 635 nm fluorescence, higher = more signal
Sequence of Follistatin (Homo sapiens) (P19883 whole entry, looked up): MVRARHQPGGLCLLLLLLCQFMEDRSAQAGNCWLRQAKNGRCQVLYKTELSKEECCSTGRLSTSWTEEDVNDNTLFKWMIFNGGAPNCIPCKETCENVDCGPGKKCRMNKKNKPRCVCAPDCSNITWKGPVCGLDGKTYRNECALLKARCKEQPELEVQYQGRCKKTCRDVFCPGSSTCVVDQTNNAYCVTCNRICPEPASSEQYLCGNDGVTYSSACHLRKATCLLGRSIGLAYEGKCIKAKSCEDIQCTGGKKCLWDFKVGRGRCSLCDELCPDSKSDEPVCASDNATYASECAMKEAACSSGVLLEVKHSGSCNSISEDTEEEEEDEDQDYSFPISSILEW

[6] = biological target: Fibroblast growth factor 2 (Homo sapiens) (UniProt P09038); assay: basic fibroblast growth factor binding to printed compounds – biochemical, small-molecule microarray, 635/667 nm fluorescence, primary screen (AID 1133); settings: FGF2, fluorescence 635/667, higher = more signal
Sequence of Fibroblast growth factor 2 (Homo sapiens) (P09038 whole entry, looked up): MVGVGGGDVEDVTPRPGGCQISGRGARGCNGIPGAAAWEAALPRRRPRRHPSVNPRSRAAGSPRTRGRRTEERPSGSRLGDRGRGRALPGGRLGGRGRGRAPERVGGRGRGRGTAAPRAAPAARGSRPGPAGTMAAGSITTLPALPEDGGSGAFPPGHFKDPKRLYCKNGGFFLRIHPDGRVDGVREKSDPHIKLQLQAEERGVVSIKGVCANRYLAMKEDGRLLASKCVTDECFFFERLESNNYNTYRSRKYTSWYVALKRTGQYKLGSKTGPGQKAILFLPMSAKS

[7] = JC-1 mitochondrial potential readout, lung cancer cells – cell-based, A549, JC-1 fluorescence, basal, 24 h, 100 nL, profiling panel (AID 1138); settings: higher = more signal;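 note: A549 lung adenocarcinoma cells under basal conditions with no added stimulus; test concentration not given here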
[8] = system: Lefty1; assay: Lefty1 protein binding to printed compounds – biochemical, small-molecule microarray, 635/667 nm fluorescence, primary screen (AID 1139); settings: fluorescence 635/667, higher = more signal
[9] = system: wheat germ agglutinin (Triticum aestivum), Alexa647-labelled; assay: Alexa647-WGA lectin binding to printed small molecules – biochemical, small-molecule microarray, 635/667 nm fluorescence, artefact control for SMM control-protein annotation, profiling panel (AID 1140); settings: WGA-A647 binding, 635 nm fluorescence, higher = more signal;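 note: score merges 667 nm feature emission with signal to noise over triplicate slides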
[10] = biological target: Luciferin 4-monooxygenase (Photinus pyralis) (UniProt P08659); assay: inhibition of purified Photinus pyralis luciferase – biochemical, luminescence, purified enzyme, 2006 set, primary screen (AID 1141); settings: purified firefly luciferase, SteadyGlo luminescence, 30 min; higher = more signal, called active from +8 up or from −8 down;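 note: cell-free assay with purified firefly luciferase at 100 ng per well in PBS; test concentration not given here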
Sequence of Luciferin 4-monooxygenase (Photinus pyralis) (P08659 whole entry, looked up): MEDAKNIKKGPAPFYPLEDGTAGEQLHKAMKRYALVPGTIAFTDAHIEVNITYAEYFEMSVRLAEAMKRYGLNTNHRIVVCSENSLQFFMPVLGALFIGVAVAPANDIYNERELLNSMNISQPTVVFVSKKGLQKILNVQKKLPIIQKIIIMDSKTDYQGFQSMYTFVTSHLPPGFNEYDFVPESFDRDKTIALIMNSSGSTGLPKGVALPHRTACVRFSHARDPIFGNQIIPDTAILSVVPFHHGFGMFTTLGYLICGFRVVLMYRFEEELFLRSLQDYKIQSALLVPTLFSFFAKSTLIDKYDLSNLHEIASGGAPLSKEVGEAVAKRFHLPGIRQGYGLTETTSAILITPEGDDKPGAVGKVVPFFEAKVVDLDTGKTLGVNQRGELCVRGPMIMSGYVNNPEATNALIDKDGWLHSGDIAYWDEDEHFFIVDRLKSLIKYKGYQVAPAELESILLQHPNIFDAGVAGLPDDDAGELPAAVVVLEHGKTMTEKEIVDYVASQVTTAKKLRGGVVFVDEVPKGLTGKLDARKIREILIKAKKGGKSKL

SMILES	composite z-score [1]	composite z-score [2]	composite z-score [3]	composite z-score [4]	composite z-score [5]	composite z-score [6]	z-score [7]	composite z-score [8]	composite z-score [9]	z-score [10]
CO[C@H]1COC(=O)[C@@H](C)NC(=O)CC=C[C@@H](C)[C@H](OC)COC(=O)CC=C[C@@H]1C	-0.31	-1.46	0.223	-1.07	1.34	1.63	2.3	1.66	-1.16	-1.38 (inactive)
COc1ccc(CCN2C(=O)[C@@]3(c4ccc([N+](=O)[O-])cc4)CC(=O)N(CC45CC6CC(CC(C6)C4)C5)[C@@H]3c3ccc(CO)cc32)cc1	0.286	0.415	0.38	0.138	0.572	-0.0451	1.15	-0.531	-0.0366	-0.736 (inactive)
O=C1NC(=O)C2C1C=CC(C(O)C=Cc1ccc([N+](=O)[O-])cc1)N2Nc1ccccn1 (stereo not given)	2.75	0.235	-0.0708	0.123	0.637	1.92	0.361	0.509	0.551	-1.07 (inactive)
CCOC(=O)C[C@H]1[C@H](OC(=O)Cc2ccc3c(c2)OCO3)[C@@H](NC(=O)CC(C)C)c2cc(OCCCO)ccc2N1C(=O)c1ccccc1	-0.314	0.157	0.344	0.165	0.45	0.503	1.91	0.492	0.0122	-1.26 (inactive)
O=C1O[C@@H](c2ccccc2)[C@@H](c2ccccc2)N2[C@@H](c3ccccc3OCCO)[C@]3(C(=O)Nc4ccc(C#CC5=CCCCC5)cc43)[C@@H](C(=O)O)[C@H]12	1.91	1.19	0.705	0.934	1.14	0.301	-2.32	0.699	1.17	-5.86 (inactive)
CC(C)CN1C(=O)[C@@]2(Cc3ccccc31)c1ccccc1C(=O)N(C1CCCCC1)[C@H]2c1ccc(CO)cc1	-1.34	-1.05	-0.133	-1.04	-0.447	-0.914	-0.269	-1.28	-1.14	-0.275 (inactive)
COC(=O)[C@H]1[C@@H]2COc3ccccc3[C@H]2N[C@H]1C(=O)OC	-0.0432	0.0902	0.404	0.428	0.214	0.446	0.603	0.171	0.274	-1.37 (inactive)
CC(=O)NCCCC[C@@H]1NC(=O)[C@H]2C[C@@H](C(=O)NCCCCCCN(C)C)[C@@H](c3cccc(OCCO)c3)N2C1=O	2.66	1.2	1.15	0.478	1.37	1.33	-0.153	1.57	0.797	-0.805 (inactive)
CO[C@H]1COC(=O)CC=C[C@H](C)[C@@H](OC)COC(=O)CC=C[C@@H]1C	0.245	-1.11	-0.415	-0.706	0.956	1.29	1.35	0.817	-0.991	-1.38 (inactive)
CCN1C(C)=C(C(=O)OC)[C@@H](c2ccccc2)N2C(=O)[C@](O)(C(=O)OC)[C@@H](c3ccccc3)C(C(=O)c3ccccc3)=C12	0.0774	0.778	0.0079	0.983	0.411	0.411	1.58	0.717	0.593	-1.2 (inactive)
CCCC=C(CCC)[C@@H](NS(=O)(=O)c1cccc(C(F)(F)F)c1)c1ccc(C(=O)OC)cc1	0.54	0.4	-0.209	0.436	0.572	0.319	0.622	0.0304	0.295	2.82 (inactive)
CCN1C(C)=C(C(=O)OC)[C@@H](c2ccccc2)N2C(=O)[C@@]3(C(=O)OC)O[C@@]12[C@@H]1C(=O)N(C)C(=O)[C@@H]13	1.65	0.812	-0.23	0.819	0.968	0.916	0.842	0.819	1.12	-0.701 (inactive)
C=CCC1=C[C@H]2[C@H]([C@@H]3C=C[C@]2(CC=C)C(=O)[C@]32CO2)[C@@]2(CO2)C1=O	-0.131	-1.2	-0.263	-0.571	1.45	1.45	1.84	1.58	-0.0818	-1.01 (inactive)
CN(C)CCCC[C@@H]1NC(=O)[C@@H]2C[C@H](C(=O)NCCCCCNC(=O)CS)[C@H](c3ccc(O)cc3)N2C1=O	1.12	1.19	-0.0662	0.946	1.52	1.65	1.3	1.65	1.23	-1.11 (inactive)
CN1C(=O)C2C=CC(C(O)C3CC=CCC3)N(Nc3ccccc3)C2C1=O (stereo not given)	0.674	1.14	-0.198	0.678	1.28	0.769	0.883	1.29	1.24	0.864 (inactive)
CCCNC(=O)[C@@H]1c2ccccc2C(=O)N(C2CCCCC2)[C@H]1c1ccc(CO)cc1	2.26	1.22	0.798	0.958	0.927	0.915	0.888	0.443	0.795	0.311 (inactive)
O=C(NCc1ccccc1)[C@@]1(CCS(=O)(=O)c2ccccc2)COC(c2ccc(OCCCO)cc2)=N1	3.16	1.26	0.79	0.869	0.354	-0.376	0.959	-0.278	1.49	-1.42 (inactive)
